Laboratory results: PubChem BioAssay (NCATS)
Records with an inconclusive call do not appear. The source made the active and inactive calls. The call rests on the fitted dose curve; in most records, active means well fitted curve in the direction sought with a large enough effect; inconclusive means small, poorly fitted or top-dose-only effect, or another doubt; inactive means no such curve, though single readings can be large; an effect the other way counts as inactive or inconclusive.

Columns and labels:
[1] = Panc-1005 Cancer Cell Toxicity qHTS against the NCATS CANVASS Library (AID 1347349); further: nearly all actives have a fitted effect of over 60% in size; further: potency means the concentration at half of the fitted maximal effect
Outline: (§1)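 1000 cells/well; 4 h settle; 11-pnt titration; 72 h, 37 degrees C, 5% CO2; CellTiter-Glo, 15min RT; luminescence read.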

[2] = SW1088 Cancer Cell Toxicity qHTS against the NCATS CANVASS Library (AID 1347350); further: nearly all actives have a fitted effect of over 75% in size; further: potency means the concentration at half of the fitted maximal effect
Outline: as §1

[3] = A2780 Cisplatin Sensitive Ovarian Cancer Cell Toxicity qHTS against the NCATS CANVASS Library (AID 1347353); further: nearly all actives have a fitted effect of over 60% in size; further: potency means the concentration at half of the fitted maximal effect
Outline: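 Seventy-two-hour exposure of cisplatin-sensitive A2780 ovarian cells to an 11-concentration qHTS series; cytotoxicity is inferred from loss of ATPLite luminescence. Bortezomib titration served as positive control.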

[4] = SDT Cancer Cell Toxicity qHTS against the NCATS CANVASS Library (AID 1347365); further: nearly all actives have a fitted effect of over 60% in size; further: potency means the concentration at half of the fitted maximal effect
Outline: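 Dispense 500 SDT cells per well; pin-transfer compounds; incubate 72 hr at 37C, 5% CO2, 95% RH; add CellTiterGlo and read luminescence.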

[5] = G06 Cancer Cell Toxicity qHTS against the NCATS CANVASS Library (AID 1347368); further: nearly all actives have a fitted effect of over 60% in size; further: potency means the concentration at half of the fitted maximal effect
Outline: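 Cytotoxicity toward canine glioma G06 cells is scored from cellular ATP via luminescence after 72 hr compound exposure at 500 cells/well.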

[6] = MCF7 Cancer Cell Toxicity qHTS against the NCATS CANVASS Library (AID 1347369)
Outline: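 This 72 hr qHTS scored MCF7 viability by CellTiterGlo luminescence, with 500 cells/well; bortezomib titration ran as control.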

[7] = DH5-alpha competent E. coli microbial cell viability qHTS against the NCATS CANVASS Library (AID 1347377); details: outcome: dose series up to 46.1 µM unless noted
Outline: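 Cell viability of competent DH5-alpha E. coli is scored from ATP content by luminescence. Cells sit overnight at 37C with compound across an 11-point concentration series.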

[8] = qHTS assay for small molecule disruptors of mitochondrial membrane potential screened against the NCATS CANVASS Library (AID 1347389); further: nearly all actives have a fitted effect of over 60% in size; further: potency means the concentration at half of the fitted maximal effect
Outline: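 Compounds tested in 11-point qHTS series on HepG2 cells for 1 hr; membrane-potential dye added for 30 min at 37C. Lower red-to-green ratio indicates loss of potential.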

[9] = qHTS for activators of Nrf2/ARE signaling pathway screened against the NCATS CANVASS Library (AID 1347391); further: nearly all actives have a fitted effect of over 60% in size; further: potency means the concentration at half of the fitted maximal effect
Outline: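 Cells carrying an ARE-driven beta-lactamase reporter (HepG2 background) are dosed for 16 h, then stained with CCF4. Cell viability in the same wells is measured by CellTiter-Glo luminescence.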

[10] = qHTS for inhibitors of ER calcium dysfunction: SERCaMP assay screened against the NCATS CANVASS Library (AID 1347393); further: nearly all actives have a fitted effect of over 40% in size; further: potency means the concentration at half of the fitted maximal effect
Outline: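 Thapsigargin-induced ER calcium depletion drives GLuc-SERCaMP secretion from SH-SY5Y cells; compounds given 16 h beforehand were scored by lowered coelenterazine luminescence after 4 h challenge.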

[11] = Vero-766 cells viability qHTS against the NCATS CANVASS Library: Counterscreen for Zika virus inhibition assay (AID 1347394); further: nearly all actives have a fitted effect of over 60% in size; further: potency means the concentration at half of the fitted maximal effect
Outline: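 Counterscreen for toxicity: Vero 766 cells exposed 72 h to an 11-point compound series, viability by CellTiter-Glo.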

[12] = qHTS for inhibitors of Wild type Zika virus screened against the NCATS CANVASS Library (AID 1347396);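 further: ATP luminescence of surviving cells so rescue from viral cell killing; series mostly up to about 46 µM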
Outline: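 Protection against wild-type Zika cytopathic effect is measured in African green monkey Vero 766 cells exposed to an 11-point compound series. Surviving cells are quantified by CellTiter Glo luminescence after 72 h.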

[13] = HPAF-II Cancer Cell Toxicity qHTS against the NCATS CANVASS Library (AID 1347346); further: nearly all actives have a fitted effect of over 55% in size; further: potency means the concentration at half of the fitted maximal effect
Outline: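 Cytotoxicity in HPAF-II pancreatic cancer cells: 72 h treatment across 11 concentrations, ATP-based CellTiter-Glo luminescence endpoint.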

[14] = U-118MG Cancer Cell Toxicity qHTS against the NCATS CANVASS Library (AID 1347351)
Outline: as §1

[15] = HPAF-II 24hr Apoptosis Induction qHTS against the NCATS CANVASS Library (AID 1347356)
Outline: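 Apoptosis induction in HPAF-II pancreatic cancer cells is measured as caspase-3/7 luminescence after a 24-hour exposure to compounds.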

[16] = qHTS for Hypoxia signaling pathway (HIF-1) antagonists against the NCATS CANVASS Library (AID 1347374); further: nearly all actives have a fitted effect of over 60% in size; further: potency means the concentration at half of the fitted maximal effect
Outline: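 HRE-bla ME-180 cells (2,000/well, 0.5% dialyzed FBS) were pre-incubated 5 h, then given an 11-point compound series plus CoCl2 (60 uM solution as added) for 17 h at 37C. CCF4 β-lactamase read (ex 405, em 460/530 nm) after 2 h at RT.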

[17] = qHTS for Antimalaria activity screened against the NCATS CANVASS Library (AID 1347380); further: nearly all actives have a fitted effect of over 40% in size; further: potency means the concentration at half of the fitted maximal effect
Outline: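 Growth inhibition of asexual erythrocytic P. falciparum Dd2 was quantified by SYBR Green DNA staining. Cultures grew 72 h with compound (11-point series) in hypoxic gas at 37C; lysis and staining lasted 18 h.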

[18] = OV-KATE Cancer Cell Toxicity qHTS against the NCATS CANVASS Library (AID 1347345)
Outline: as §1

[19] = UWB1.289 Cancer Cell Toxicity qHTS against the NCATS CANVASS Library (AID 1347347); further: nearly all actives have a fitted effect of over 60% in size; further: potency means the concentration at half of the fitted maximal effect
Outline: as §1

[20] = UWB1.289-WTBRCA1 Cancer Cell Toxicity qHTS against the NCATS CANVASS Library (AID 1347354); further: potency means the concentration at half of the fitted maximal effect
Outline: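 qHTS cytotoxicity: compounds tested in 11 concentrations on 1000 seeded cells per well over 72 h; bortezomib served as control; signal from CellTiter-Glo luminescence.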

Measured: Potency

C[C@@H]1CC[C@]2(C(=O)O)CC[C@]3(C)C(=C2[C@H]1C)CC[C@@H]1[C@@]2(C)CC[C@H](O)C(C)(C)[C@@H]2CC[C@]13C
active: [1] 21.1 µM | [2] 23.7 µM | [11] 18.6 µM
inactive: [3] | [4] | [5] | [6] | [7] | [8] | [9] | [10] | [12]

COC(=O)c1cc2cc3c(c(O)c2c(=O)o1)OC1(CC3)CC2=C(O1)C(=O)c1c(O)c(OC)cc(OC)c1C2=O (centres undefined)
inactive: [14] | [15] | [7] | [17] | [10]
active: [13] 18.8 µM | [1] 21.1 µM | [2] 13.3 µM | [3] 20.9 µM | [16] 14.9 µM | [8] 3.31 µM | [9] 10.5 µM | [11] 26.3 µM

C[C@@]12C[C@@H](C[C@@H]3C(=O)O[C@@H](c4ccoc4)[C@H](OC(=O)c4ccccc4)[C@@H]31)OC2=O
inactive: [18] | [13] | [19] | [1] | [2] | [14] | [3] | [20] | [15] | [4] | [5] | [6] | [16] | [7] | [17] | [8] | [9] | [10] | [12]

Cc1cc(C)c(O)c(C(=O)CC2CC(=O)NC(=O)C2)c1
inactive: [2] | [7] | [8] | [12]
active: [3] 4.69 µM | [4] 1.32 µM | [5] 2.64 µM | [16] 7.47 µM | [17] 2.98 µM

CC(C)=CCC/C(C)=C/Cc1cc([C@@H]2CC(=O)c3c(cc(O)c(CC=C(C)C)c3O)O2)ccc1O
active: [2] 14.9 µM | [17] 16.7 µM | [8] 23.4 µM | [9] 20.9 µM | [10] 38.4 µM
inactive: [14] | [3] | [20] | [4] | [5] | [6] | [7] | [11] | [12]

CC1(C)CC[C@]2(CO)CC[C@]3(C)C(=CCC4[C@@]5(C)CC[C@H](O)C(C)(C)C5CC[C@]43C)C2C1 (some centres undefined)
inactive: [18] | [13] | [19] | [1] | [2] | [14] | [3] | [20] | [15] | [4] | [5] | [16] | [7] | [8] | [9] | [10] | [11] | [12]

C/C1=C/[C@@H](C)[C@H](O)[C@@H](O)/C=C/CC/C=C/C(=O)O[C@@H]1[C@H](C)C(=O)/C=C/CC1CC(=O)NC(=O)C1
active: [3] 13.2 µM | [4] 18.7 µM | [16] 16.7 µM
inactive: [13] | [2] | [20] | [15] | [6] | [7] | [17] | [8] | [10] | [11] | [12]

C=C[C@](Cl)(CBr)CCC=C(C)C
inactive: [13] | [19] | [1] | [2] | [14] | [20] | [4] | [6] | [16] | [7] | [17] | [8] | [11] | [12]
active: [3] 20.9 µM

C/C(=C\[C@H](C)C(=O)C[C@H](O)CC1CC(=O)NC(=O)C1)[C@@H]1OC(=O)CCCC/C=C/C[C@@H](O)[C@@H]1C
inactive: [2] | [15] | [6] | [7] | [8] | [10] | [11] | [12]
active: [3] 2.35 µM | [4] 1.66 µM | [5] 2.64 µM | [16] 4.72 µM | [17] 4.72 µM

CC(C)=CC[C@H]1C[C@@]2(CC=C(C)C)C(=O)[C@](CC=C(C)C)(C(=O)C(C(=O)c3ccccc3)=C2O)C1(C)C
inactive: [15] | [6] | [7] | [9] | [12]
active: [13] 6.68 µM | [19] 8.38 µM | [1] 13.3 µM | [2] 4.21 µM | [3] 14.8 µM | [20] 11.8 µM | [5] 20.9 µM | [16] 5.94 µM | [8] 7.41 µM | [10] 30.5 µM

C/C=C/C(=O)C1(O)CC2CC(C(=O)O)CC(C)C2C1C1=C2C(=O)NC(=O)C2=C(CCCCC)C(C)O1 (centres undefined)
inactive: [15] | [6] | [17] | [11]
active: [13] 18.8 µM | [2] 7.49 µM | [3] 8.33 µM | [4] 16.6 µM | [5] 11.8 µM | [16] 5.94 µM | [9] 1.17 µM | [10] 19.3 µM
